HEK cytotox – HEK 293 cell cytotoxicity. HEK 293 viability, ATP luminescence (CellTiter-Glo), 48-72 h. Potency, µM (series often up to 115 µM), actives largely listed as inhibitors. 94,000 compounds, 6.6% hits. AID 1345083; note: nearly all actives have a fitted effect of over 60% in size
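CellTiter-Glo luminescence (cellular ATP) was read after 48 or 72 hr of compound exposure at 37 degree Celsius. Cells were HEK 293 plated at 250 cells/well.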
3T3 cytotox – NIH 3T3 cell cytotoxicity. NIH 3T3 viability, CellTiter-Glo ATP luminescence, 48-72 h. Potency, µM (series often up to 96.7 µM), hits mostly inhibitors. 94,000 compounds, 4.3% hits; note: nearly all actives have a fitted effect of over 55% in size
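First NIH 3T3 cells are plated at 400 cells/well; next compound is pinned in; then plates incubate 48 or 72 hr at 37 °C; finally CellTiter-Glo is added and luminescence read after 10 min.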
NPR1 antag – antagonists of human natriuretic peptide receptor Npr1 | P16066 | HEK293 hNpr1 GloSensor cGMP, ANP-stimulated luminescence | Potency, µM (titrated, usually from 46.3 µM), hits mostly inhibitors | 76,000 compounds, 1.6% hits | AID 1347048; calls by dose curve; note: nearly all actives have a fitted effect of over 60% in size
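HEK293 cells stably expressing human Npr1 and cGMP GloSensor pGS-40F, loaded 2 h with 2% GloSensor reagent, given compound 30 min at room temperature. Luminescence read before and 20 min after 0.1 nM hNppA.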
Luciferase inh – Photinus pyralis luciferase inhibition; P08659; purified P. pyralis luciferase, luminescence, biochemical; Potency, µM (titrated, usually from 115 µM), actives largely listed as inhibitors; 76,000 compounds, 2.5% hits; AID 1347043; note: nearly all actives have a fitted effect of over 65% in size
Target sequence (P08659 whole entry, looked up): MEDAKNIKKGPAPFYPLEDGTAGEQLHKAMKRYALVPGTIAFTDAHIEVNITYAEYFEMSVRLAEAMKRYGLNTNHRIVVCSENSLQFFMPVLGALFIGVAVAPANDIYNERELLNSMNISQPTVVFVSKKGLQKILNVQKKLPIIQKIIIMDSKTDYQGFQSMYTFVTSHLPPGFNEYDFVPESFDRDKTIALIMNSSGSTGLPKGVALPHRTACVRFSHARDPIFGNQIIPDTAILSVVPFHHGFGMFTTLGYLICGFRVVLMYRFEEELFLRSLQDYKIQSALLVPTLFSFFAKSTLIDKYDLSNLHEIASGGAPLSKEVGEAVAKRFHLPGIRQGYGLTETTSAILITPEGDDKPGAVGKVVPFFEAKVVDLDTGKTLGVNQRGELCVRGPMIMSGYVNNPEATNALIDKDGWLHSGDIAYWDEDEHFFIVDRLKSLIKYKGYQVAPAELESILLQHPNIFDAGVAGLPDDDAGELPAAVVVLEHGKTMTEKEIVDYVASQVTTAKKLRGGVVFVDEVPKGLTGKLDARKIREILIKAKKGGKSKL
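Purified 10nM P. pyralis luciferase with 10uM D-luciferin and 10uM ATP in 50mM Tris acetate pH 7.5, 10mM Mg acetate, 0.01% Tween-20, 0.05% BSA. qHTS titration; luminescence read by CCD imager.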
Each line names hits and unclear results; the compound was inactive in the other large screens; ! = not active in a repeat. An excerpt weighted towards active compounds, which were near 11% of everything screened. Unless noted, calls come from the whole dose curve; as a rule, active = well fitted curve in the direction sought with a large enough effect; inconclusive = small, poorly fitted or top-dose-only effect, or another doubt; inactive = no such curve, though single readings can be large; an effect the other way counts as inactive or inconclusive.

O=C(c1ccccc1F)N1CCC2(CC1)Cc1ccccc1NC2=O	HEK cytotox 50µM, 3T3 cytotox inconclusive
COCC1(C(=O)N2CCOC(c3ccc4cc(OC)ccc4c3)C2)CCC1 (centres undefined)	HEK cytotox inconclusive, 3T3 cytotox inconclusive, Luciferase inh 20µM
O=[S+]1([O-])NCC2(CCCN(Cc3ccc(C(F)(F)F)cc3)C2)Nc2ccccc21 (centres undefined)	HEK cytotox 31.6µM, 3T3 cytotox inconclusive
O=C(c1cc(Cl)ccc1F)N1CCN(c2cc(-c3ccccc3)[nH]n2)CC1	HEK cytotox inconclusive, 3T3 cytotox inconclusive
CCc1ccc(C(=O)Nc2cccc(-c3nnc4n3CCCC4)c2)cc1	HEK cytotox inconclusive, 3T3 cytotox inconclusive, NPR1 antag inconclusive, Luciferase inh 22µM
CCCS(=O)(=O)N(C)C1CCc2nn(CC3CC3)c(=O)n2CC1 (centres undefined)	none
O=C1NC(=NC2CCCCC2)C2(CCCN(CC3CC3)C2)N1c1cc(F)cc(F)c1 (centres undefined)	HEK cytotox 10µM, 3T3 cytotox 32µM (no result: NPR1 antag, Luciferase inh)
CN1CCC(C(=O)N2Cc3ccccc3CC3(CCCN(Cc4ccncc4)C3)C2)CC1 (centres undefined)	none (no result: NPR1 antag, Luciferase inh)
O=C(NC1CC1)c1nc(-c2ccc(F)cc2)c2ccccn12	HEK cytotox 89.1µM!, 3T3 cytotox inconclusive
Cc1nn(-c2ccccc2)c2c1C(C(C)C)N(C1CCN(C(=O)Cc3cccc(Cl)c3)CC1)C2=O (centres undefined)	none (no result: NPR1 antag, Luciferase inh)
COc1ccc(CN2CCCCCNC(=O)CC2c2ccccc2)cc1Cn1ccnc1 (centres undefined)	HEK cytotox 35.5µM, 3T3 cytotox 39.8µM
O=C(Nc1cccc(-n2cccn2)c1)C1CCCN1C(=O)CCn1cccn1 (centres undefined)	none
COc1ccc(CCC(=O)N2CCn3nnc(CCC(=O)N4CCCC4)c3C2)cc1	none (no result: NPR1 antag, Luciferase inh)
CC(C)N1CCC(N2CCN(Cc3cn(C(C)C)c4ccccc34)CC2CCO)CC1 (centres undefined)	HEK cytotox inconclusive, 3T3 cytotox inconclusive
O[C@@H]1CO[C@H]2[C@@H]1OC[C@@H]2n1cc(-c2ccccc2)nn1	HEK cytotox inconclusive
COc1cccc(Nc2ncc(-c3ccccc3)c3c2OCC3)c1	HEK cytotox inconclusive, NPR1 antag inconclusive, Luciferase inh 14µM
O=C1N(Cc2ccccc2)c2ccccc2C12CCN([S+](=O)([O-])c1ccccc1)C2 (centres undefined)	3T3 cytotox inconclusive
Cc1ccc(C2Cn3cnc(C(=O)N4CCC(C(=O)NCCC5=CCCCC5)CC4)c3CO2)cc1 (centres undefined)	Luciferase inh 28µM
Cc1nc(N2CCN(C(=O)c3c(F)cccc3Cl)CC2)cc(C(F)(F)F)n1	none
COC(=O)[C@@H]1CCCN1c1ccc(-c2nc(-c3ccccc3F)no2)cn1	HEK cytotox 40µM, 3T3 cytotox inconclusive, NPR1 antag 14µM, Luciferase inh inconclusive
CC(c1cccs1)N(C)Cc1cccc2ccccc12 (centres undefined)	HEK cytotox 112µM, 3T3 cytotox inconclusive, Luciferase inh inconclusive
COc1ccc(CNC(=O)C2CCCCN2Cc2ccc(-c3ccsc3)cc2)cc1OC (centres undefined)	HEK cytotox 39.8µM, 3T3 cytotox inconclusive (no result: NPR1 antag, Luciferase inh)
CCc1ccc(NC(=O)Cn2c(N3CCN(c4ccccc4)CC3)nc(C)cc2=O)cc1	HEK cytotox inconclusive
Cc1ccc(C(=O)N2CCC(C(=O)N3CCC(N4CCOC4=O)CC3)CC2)cc1	none (no result: NPR1 antag, Luciferase inh)
COCCCNC(=O)N1CCCC(COc2ccccc2C(=O)N2CCCCC2)C1 (centres undefined)	none
O=C(NCCc1ccc(Cl)cc1)c1ccc2nnc(Cc3ccco3)n2c1	3T3 cytotox inconclusive (no result: NPR1 antag, Luciferase inh)
Cc1ccc(CN(C(=O)c2ccco2)c2ccc(CC(=O)NCc3ccccc3)cc2)cc1	HEK cytotox 35.5µM, 3T3 cytotox inconclusive
COCCOC1CCOC2(CCN(C(=O)CCCc3ccccc3)CC2)C1 (centres undefined)	HEK cytotox inconclusive, Luciferase inh 28.2µM
COC(=O)CNC(=O)C1CCCN1Cc1cccc(-c2ccc(C)c(Cl)c2)c1 (centres undefined)	HEK cytotox 39.8µM, 3T3 cytotox inconclusive (no result: NPR1 antag, Luciferase inh)
COc1ccc(-c2[nH]nc3ncc(-c4ccc(CO)cc4)nc23)cc1F	HEK cytotox 35µM, 3T3 cytotox 28µM
COc1cccc(-c2ccc(CN3CCCC(NC(=O)C4CC4)C3)cc2)c1 (centres undefined)	HEK cytotox 35µM, 3T3 cytotox inconclusive (no result: NPR1 antag, Luciferase inh)
